Results filed as inconclusive are left out. The source made the active and inactive calls.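 Rule for the calls, unless noted: active = percent response above a set limit, the screen-wide mean plus 3 SD (cut at about 130% in these data); inactive = the rest.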
Legend:
[1] = yeast TOR pathway RPL19A-GFP modulators, primary screen, cell-based, S. cerevisiae, multiplex flow cytometry (AID 1862; in the data active = percent of DMSO control GFP below about 86%;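 note: lower values mimic rapamycin by blocking the RPL19A rise seen in DMSO cells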); conditions: S. cerevisiae RPL19A-GFP strain, flow cytometry fluorescence, 3 h; at 10 µM; stronger effect = lower value
[2] = modulators of MEP2-GFP levels in yeast, primary screen, S. cerevisiae, multiplex flow cytometry (AID 1867;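 active = GFP response, as percent of the DMSO control, above the screen-wide mean plus 3 SD, about 139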;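 note: median GFP channel fluorescence of barcode-gated MEP2-GFP cells measured by flow cytometry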); conditions: S. cerevisiae MEP2-GFP strain, 3 h, at 10 µM, stronger effect = higher value, 100% means same as DMSO wells
[3] = modulators of CIT2-GFP expression in yeast, primary screen, S. cerevisiae, GFP fusion, multiplex flow cytometry (AID 1870); conditions: 3 h, at 10 µM, stronger effect = higher value;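 note: barcoded CIT2-GFP strain pooled with four other GFP strains with rapamycin as positive control; median GFP fluorescence per well over plate mean of DMSO wells so 100% = DMSO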
[4] = modulators of LAP4-GFP expression in yeast, primary screen, S. cerevisiae, multiplex flow cytometry (AID 1873;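 active = GFP signal, as percent of the solvent control, above the screen mean plus 3 SD, about 149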); conditions: 3 h, at 10 µM, stronger effect = higher value
[5] = modulators of AGP1-GFP expression in yeast TOR pathway, primary screen, cell-based, multiplex flow cytometry, S. cerevisiae (AID 1887;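 active = GFP signal above the screen-wide mean plus 3 SD, that is over about 124.5% of the solvent control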;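 note: AGP1-GFP fusion strain of S. cerevisiae within a five-strain barcoded multiplex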); conditions: 3 h, at 10 µM, stronger effect = higher value
[6] = inhibitors of CD8+ T cell-vesicle binding, pilot screen, LFA-1/ICAM-1 modulator project, MLPCN validation set, flow cytometry (AID 2523;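 active = response below a set limit, under 55% cells CD8-positive and vesicle-bound, and CD8 cells' 90th-percentile brightness under 279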;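 for vesicle binding response: mean PE anti-B7-1 fluorescence of CD8+ cells relative to row control; 100% = QL9-loaded vesicles with DMSO vehicle in the same plate row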); conditions: 2C mouse CD8+ T cells, at 7 µM, stronger effect = lower value; double positive events: measured here: CD8+/vesicle+ event percentage
[7] = target: Integrin beta-1 (Homo sapiens) + Integrin alpha-4 (Homo sapiens) (UniProt P13612+P05556); experiment: inhibition of HUTS-21 binding to VLA-4, pilot screen, VLA-4 allosteric modulator project, U937 cells, HUTS-21 mAb, flow cytometry, validation set (AID 2674;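 active = inhibition above 50%, about 3 SD of the validation set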;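 note: antibody binding induced by the VLA-4 ligand LDV present at three times its Kd; 0% = LDV ligand with antibody and no compound and 100% = antibody without LDV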); conditions: HUTS-21 LIBS mAb binding, at 6.7 µM, stronger effect = higher value, binding induced by LDV ligand
[8] = superoxide lowering in aged yeast cells, pilot screen, validation compound set (AID 2706;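 active = superoxide response below 65% of plate, a cut near 3 SD across the whole screen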;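 note: yeast exposed to compound for one week at 30 degrees C before staining; 100% = mean of all compound wells on the same plate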); conditions: S. cerevisiae aging, superoxide DHE fluorescence; at 10 µM; stronger effect = lower value
[9] = target: Beta-adrenergic receptor kinase 1 (Homo sapiens) (UniProt P25098); experiment: GRK2 binders displacing RNA aptamer, biochemical, validation, human GRK2, bead flow cytometry (AID 488806;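 active = aptamer binding inhibition above 30%, about 3 SD of noise from non-fluorescent compounds; inactive = inhibition at or below 30%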); conditions: bead-bound GRK2, FAM-aptamer displacement, at 10 µM, stronger effect = higher value
[10] = target: Beta-2 adrenergic receptor (Homo sapiens) (UniProt P07550); experiment: beta2AR agonists driving receptor internalization, pilot screen, cell-based, FAP fluorogen, flow cytometry, validation set (AID 504459;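 active = percent response above 42, roughly 3 SD of non-fluorescent test compounds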;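 note: agonist-driven loss of surface beta2AR via internalization measured by FAP dye flow cytometry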); conditions: Am2.2-beta2AR cells, FAP surface receptor flow cytometry; at 10 µM; stronger effect = higher value
[11] = target: AP-2 complex subunit beta (Homo sapiens) (UniProt P63010); experiment: inhibitors of arrestin peptide binding to AP2, pilot screen, biochemical, validation set, GST-AP2 beads, flow cytometry (AID 504541;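 active = inhibition above 54%, about 3 SD of non-fluorescent compounds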;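 note: AP2 carries R879A mutation and is captured from E. coli lysate; bead-bound FITC arrestin peptide fluorescence measuring arrestin peptide binding to AP2; 0% = DMSO wells and 100% = excess unlabeled arrestin peptide control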); conditions: FITC arrestin peptide, at 10 µM, stronger effect = higher value, AP2 beta2 appendage fragment, R879A mutant
[12] = yeast V-ATPase proton transport modulators, S. cerevisiae, pHLuorin, HTS validation (AID 504600; in the data active = response above about 15%;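 note: plate controls were DMSO for no effect and reference compound for full effect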); conditions: S. cerevisiae pHLuorin cytosolic pH, at 10 µM, stronger effect = higher value
[13] = test system: anti-desmoglein-3 scFv antibody binding to human DSG3; experiment: inhibitors of anti-DSG3 scFv binding to DSG3, pilot screen, biochemical, validation compound set, bead-based, flow cytometry (AID 588368;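 active = binding below the plate cutoff, the plate median minus 3 SD, with a reading above zero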;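 note: signal is the median channel fluorescence of bead-bound GFP antibody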); conditions: Protein G beads, DSG3-Fc, scFv-GFP binding, at 10 µM, stronger effect = lower value
[14] = inhibitors of fungal efflux pumps CDR1, CDR2, MDR1, pilot screen, validation compound set, multiplex, phenotypic (AID 588506;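 active = efflux inhibition above 0.42, the validation set average plus 4 SD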;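 note: Nile Red retained in cells so higher fluorescence means more efflux inhibition; 0 = negative control wells and 1 = enniatin B 25 µM full block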); conditions: S. cerevisiae pump-expressing triplex, Nile Red efflux flow cytometry; at 10 µM; stronger effect = higher value; the pumps come from Candida albicans
[15] = target: ATP-binding cassette sub-family B member 6 (Homo sapiens) (UniProt Q9NP58); experiment: ABCB6 transporter inhibitors, pilot screen, K562-ABCB6 cells, flow cytometry, validation set (AID 588550;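 active = inhibition above the screen-wide mean plus 3 SD, about 51%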;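 note: 0% = DMSO wells and 100% = benzethonium chloride 70 µM positive control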); conditions: K562-ABCB6 porphyrin accumulation, 1 h, at 10 µM, stronger effect = higher value
[16] = promoters of myeloid differentiation in arrested cells, primary screen, cell-based, GFP/MAC1 double positive, flow cytometry, validation set (AID 588685;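 active = differentiation response of at least 50%, scaled between solvent and reference control, from cells with both markers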;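 note: compound exposure lasts four days before antibody staining and flow analysis; 0% = DMSO wells and 100% = 5 µM fulvestrant positive control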); conditions: ER-HoxA9 marrow cells, stronger effect = higher value, normalized: vehicle 0, fulvestrant 100

Chain of Beta-adrenergic receptor kinase 1 (Homo sapiens) (P25098 whole entry, looked up): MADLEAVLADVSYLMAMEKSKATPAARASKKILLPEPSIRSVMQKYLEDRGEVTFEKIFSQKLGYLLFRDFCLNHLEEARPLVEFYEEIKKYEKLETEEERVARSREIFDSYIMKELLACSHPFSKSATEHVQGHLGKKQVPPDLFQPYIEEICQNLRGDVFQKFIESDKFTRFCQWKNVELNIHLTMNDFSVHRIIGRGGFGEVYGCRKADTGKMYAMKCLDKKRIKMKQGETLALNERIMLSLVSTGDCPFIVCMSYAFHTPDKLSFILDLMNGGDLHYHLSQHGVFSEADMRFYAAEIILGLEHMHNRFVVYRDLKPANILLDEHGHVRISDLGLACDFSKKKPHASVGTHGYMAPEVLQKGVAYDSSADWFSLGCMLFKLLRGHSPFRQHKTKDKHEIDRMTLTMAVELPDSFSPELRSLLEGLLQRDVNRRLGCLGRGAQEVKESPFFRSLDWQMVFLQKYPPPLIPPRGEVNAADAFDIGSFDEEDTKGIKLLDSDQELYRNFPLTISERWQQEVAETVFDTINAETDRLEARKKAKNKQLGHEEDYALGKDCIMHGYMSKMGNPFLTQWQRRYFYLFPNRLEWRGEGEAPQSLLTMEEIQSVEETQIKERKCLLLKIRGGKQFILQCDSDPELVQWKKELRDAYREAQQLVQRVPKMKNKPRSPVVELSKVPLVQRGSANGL
Chain of Integrin beta-1 (Homo sapiens) + Integrin alpha-4 (Homo sapiens) (P05556 whole entry, looked up): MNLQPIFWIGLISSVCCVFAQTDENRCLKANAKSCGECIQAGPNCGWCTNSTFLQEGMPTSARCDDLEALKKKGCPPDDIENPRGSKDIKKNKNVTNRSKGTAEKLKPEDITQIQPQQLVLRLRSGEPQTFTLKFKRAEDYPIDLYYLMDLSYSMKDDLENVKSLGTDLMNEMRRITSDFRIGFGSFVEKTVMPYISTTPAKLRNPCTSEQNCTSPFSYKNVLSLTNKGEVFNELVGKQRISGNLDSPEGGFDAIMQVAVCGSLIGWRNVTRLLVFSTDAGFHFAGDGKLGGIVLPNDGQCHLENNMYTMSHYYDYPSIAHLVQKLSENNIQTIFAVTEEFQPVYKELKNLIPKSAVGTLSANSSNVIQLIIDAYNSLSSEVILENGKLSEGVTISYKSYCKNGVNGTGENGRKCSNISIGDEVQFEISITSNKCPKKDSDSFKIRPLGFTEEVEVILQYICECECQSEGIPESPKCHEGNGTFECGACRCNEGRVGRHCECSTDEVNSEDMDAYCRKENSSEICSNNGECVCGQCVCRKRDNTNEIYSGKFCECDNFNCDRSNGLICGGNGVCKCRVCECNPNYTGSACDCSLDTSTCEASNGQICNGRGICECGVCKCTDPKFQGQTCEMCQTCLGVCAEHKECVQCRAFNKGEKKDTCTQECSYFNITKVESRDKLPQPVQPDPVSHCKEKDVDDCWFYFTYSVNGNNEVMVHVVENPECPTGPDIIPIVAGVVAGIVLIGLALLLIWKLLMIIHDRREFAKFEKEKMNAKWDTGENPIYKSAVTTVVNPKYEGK
Chain of Integrin beta-1 (Homo sapiens) + Integrin alpha-4 (Homo sapiens) (P13612 whole entry, looked up): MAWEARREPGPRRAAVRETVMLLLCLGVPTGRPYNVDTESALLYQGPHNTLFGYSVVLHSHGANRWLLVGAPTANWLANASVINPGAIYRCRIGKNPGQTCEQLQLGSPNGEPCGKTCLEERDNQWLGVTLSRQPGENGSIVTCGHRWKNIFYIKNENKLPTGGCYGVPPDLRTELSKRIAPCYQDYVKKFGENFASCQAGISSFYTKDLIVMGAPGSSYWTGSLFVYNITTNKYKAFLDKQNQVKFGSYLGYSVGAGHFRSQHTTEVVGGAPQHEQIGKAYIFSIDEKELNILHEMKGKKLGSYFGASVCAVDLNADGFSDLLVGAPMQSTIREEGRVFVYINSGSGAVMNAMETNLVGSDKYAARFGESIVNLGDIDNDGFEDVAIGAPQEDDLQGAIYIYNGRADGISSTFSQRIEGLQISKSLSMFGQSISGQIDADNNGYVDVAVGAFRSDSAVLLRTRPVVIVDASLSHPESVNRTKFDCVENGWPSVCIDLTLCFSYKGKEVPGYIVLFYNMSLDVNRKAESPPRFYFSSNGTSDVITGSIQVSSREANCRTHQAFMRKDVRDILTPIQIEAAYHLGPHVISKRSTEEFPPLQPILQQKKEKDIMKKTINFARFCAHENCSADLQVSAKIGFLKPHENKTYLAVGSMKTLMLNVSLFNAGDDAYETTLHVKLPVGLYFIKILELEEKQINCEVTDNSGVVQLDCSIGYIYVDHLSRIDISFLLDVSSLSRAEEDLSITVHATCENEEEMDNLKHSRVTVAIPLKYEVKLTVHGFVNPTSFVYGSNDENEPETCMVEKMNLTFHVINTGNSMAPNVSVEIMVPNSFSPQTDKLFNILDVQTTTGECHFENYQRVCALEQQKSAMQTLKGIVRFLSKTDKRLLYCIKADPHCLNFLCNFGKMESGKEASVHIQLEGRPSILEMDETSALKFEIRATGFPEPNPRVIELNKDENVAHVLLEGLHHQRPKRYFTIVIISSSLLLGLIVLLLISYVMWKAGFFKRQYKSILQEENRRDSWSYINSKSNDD
Chain of Beta-2 adrenergic receptor (Homo sapiens) (P07550 whole entry, looked up): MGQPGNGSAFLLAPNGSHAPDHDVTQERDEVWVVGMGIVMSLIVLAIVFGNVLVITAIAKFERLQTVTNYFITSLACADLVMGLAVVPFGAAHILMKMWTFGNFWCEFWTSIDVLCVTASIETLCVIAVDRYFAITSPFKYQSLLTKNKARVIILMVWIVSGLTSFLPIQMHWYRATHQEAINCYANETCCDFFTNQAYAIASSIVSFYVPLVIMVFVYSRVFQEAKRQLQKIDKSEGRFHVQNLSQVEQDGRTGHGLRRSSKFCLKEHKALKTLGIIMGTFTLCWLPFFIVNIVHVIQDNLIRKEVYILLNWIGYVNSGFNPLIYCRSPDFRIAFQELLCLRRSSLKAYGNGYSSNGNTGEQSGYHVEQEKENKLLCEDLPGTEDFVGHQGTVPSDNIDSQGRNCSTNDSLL
Chain of AP-2 complex subunit beta (Homo sapiens) (P63010 whole entry, looked up, the tested form may be a part, one chain of several): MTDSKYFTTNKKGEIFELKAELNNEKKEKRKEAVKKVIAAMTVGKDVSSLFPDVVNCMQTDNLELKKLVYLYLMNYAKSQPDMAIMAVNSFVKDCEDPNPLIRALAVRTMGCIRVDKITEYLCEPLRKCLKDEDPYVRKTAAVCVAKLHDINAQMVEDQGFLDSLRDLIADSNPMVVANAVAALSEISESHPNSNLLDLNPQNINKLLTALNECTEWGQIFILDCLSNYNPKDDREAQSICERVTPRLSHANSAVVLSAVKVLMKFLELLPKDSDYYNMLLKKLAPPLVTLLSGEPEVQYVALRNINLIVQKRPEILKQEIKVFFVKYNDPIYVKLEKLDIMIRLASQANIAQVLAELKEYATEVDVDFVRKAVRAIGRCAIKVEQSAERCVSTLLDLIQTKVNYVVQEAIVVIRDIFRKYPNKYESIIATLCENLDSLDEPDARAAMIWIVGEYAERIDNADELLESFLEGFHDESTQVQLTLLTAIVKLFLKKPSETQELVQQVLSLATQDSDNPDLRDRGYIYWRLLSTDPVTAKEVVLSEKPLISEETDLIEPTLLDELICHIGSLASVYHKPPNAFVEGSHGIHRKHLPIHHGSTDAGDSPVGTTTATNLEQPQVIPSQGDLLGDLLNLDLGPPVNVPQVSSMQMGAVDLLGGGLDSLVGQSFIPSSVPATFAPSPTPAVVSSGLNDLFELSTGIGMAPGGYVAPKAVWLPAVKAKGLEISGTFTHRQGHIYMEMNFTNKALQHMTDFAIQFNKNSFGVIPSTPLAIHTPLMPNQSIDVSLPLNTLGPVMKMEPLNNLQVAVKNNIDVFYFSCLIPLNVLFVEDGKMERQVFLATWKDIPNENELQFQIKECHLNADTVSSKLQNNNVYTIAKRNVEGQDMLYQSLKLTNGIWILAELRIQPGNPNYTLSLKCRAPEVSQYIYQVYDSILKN
Chain of ATP-binding cassette sub-family B member 6 (Homo sapiens) (Q9NP58 whole entry, looked up): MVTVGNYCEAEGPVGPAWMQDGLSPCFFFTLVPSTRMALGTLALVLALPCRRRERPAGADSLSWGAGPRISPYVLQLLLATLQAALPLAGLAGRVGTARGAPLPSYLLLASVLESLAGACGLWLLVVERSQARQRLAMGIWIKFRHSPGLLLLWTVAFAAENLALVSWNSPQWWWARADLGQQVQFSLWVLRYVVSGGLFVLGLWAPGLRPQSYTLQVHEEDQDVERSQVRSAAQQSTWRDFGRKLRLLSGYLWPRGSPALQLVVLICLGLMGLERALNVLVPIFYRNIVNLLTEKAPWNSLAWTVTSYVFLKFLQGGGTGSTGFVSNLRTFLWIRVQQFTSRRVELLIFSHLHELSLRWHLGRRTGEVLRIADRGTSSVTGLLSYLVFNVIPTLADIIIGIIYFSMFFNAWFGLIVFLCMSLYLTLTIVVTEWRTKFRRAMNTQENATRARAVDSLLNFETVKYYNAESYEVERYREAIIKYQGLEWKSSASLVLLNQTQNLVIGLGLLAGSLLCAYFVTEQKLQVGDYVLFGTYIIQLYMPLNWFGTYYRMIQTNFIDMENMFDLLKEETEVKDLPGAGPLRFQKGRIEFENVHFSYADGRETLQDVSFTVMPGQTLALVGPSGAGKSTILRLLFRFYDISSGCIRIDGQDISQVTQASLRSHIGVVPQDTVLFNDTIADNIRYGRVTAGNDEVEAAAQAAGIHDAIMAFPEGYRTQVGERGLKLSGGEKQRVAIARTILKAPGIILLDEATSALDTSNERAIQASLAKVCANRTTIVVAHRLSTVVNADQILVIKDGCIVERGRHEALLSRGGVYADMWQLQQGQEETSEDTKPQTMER

C[N+](C)(C)CCCC(=O)c1ccc2c(c1)OCO2
inactive: percent of DMSO control GFP [1] 94.4% | GFP response vs DMSO [2] 111% | percent response of DMSO control [3] 96.7% | GFP response vs DMSO [4] 107% | GFP response, % of DMSO [5] 97.7% | vesicle binding response [6] 135% | inhibition [7] -22.3% | superoxide response (% of plate) [8] 104% | aptamer binding inhibition [9] 0% | response [10] -0.41% | inhibition [11] -2.19% | response [12] 0.48% | binding (% of control) [13] 101% | efflux inhibition (fraction of control) [14] -0.03 | inhibition [15] 8% | differentiation response [16] -12%
59.8%: double positive events [6]

COc1ccc([C@H]2[C@H](C(=O)OC(C)(C)C)N3N=Cc4ccccc4C3C23C(=O)c2ccccc2C3=O)cc1OC (stereo partly drawn)
inactive: percent of DMSO control GFP [1] 99.1% | GFP response vs DMSO [2] 106% | percent response of DMSO control [3] 97.7% | GFP response vs DMSO [4] 97.4% | GFP response, % of DMSO [5] 89.1% | inhibition [7] -45.5% | superoxide response (% of plate) [8] 103% | aptamer binding inhibition [9] -1% | response [10] 35.3% | response [12] -3.19% | binding (% of control) [13] 96.8% | efflux inhibition (fraction of control) [14] -0.06 | inhibition [15] -27% | differentiation response [16] -13.6%
49.9%: double positive events [6]
active: vesicle binding response [6] 39.2% | inhibition [11] 61.9%

COc1ccc(C2CC(c3ccc([N+](=O)[O-])cc3)=NN2C(=O)c2ccccc2)cc1OC (stereo not drawn)
inactive: percent of DMSO control GFP [1] 97.1% | GFP response vs DMSO [2] 101% | percent response of DMSO control [3] 97% | GFP response vs DMSO [4] 108% | GFP response, % of DMSO [5] 116% | vesicle binding response [6] 211% | inhibition [7] 13.4% | superoxide response (% of plate) [8] 79.1% | aptamer binding inhibition [9] 4% | response [10] 6.46% | response [12] -0.24% | binding (% of control) [13] 92.9% | inhibition [15] 0% | differentiation response [16] -12.9%
64.6%: double positive events [6]
active: inhibition [11] 65.2% | efflux inhibition (fraction of control) [14] 0.59

Cn1nnnc1SCC1=C(C(=O)O)N2C(=O)[C@@H](NC(=O)[C@H](O)c3ccccc3)[C@H]2SC1
67.4%: double positive events [6]
inactive: percent of DMSO control GFP [1] 97.7% | GFP response vs DMSO [2] 115% | percent response of DMSO control [3] 106% | GFP response vs DMSO [4] 90.2% | GFP response, % of DMSO [5] 103% | vesicle binding response [6] 318% | inhibition [7] 0.64% | superoxide response (% of plate) [8] 86.1% | aptamer binding inhibition [9] 13% | response [10] 3.85% | inhibition [11] 3.95% | response [12] 1.15% | binding (% of control) [13] 107% | efflux inhibition (fraction of control) [14] 0.3 | inhibition [15] 16% | differentiation response [16] 15.6%

Cc1nc(NC(CC(C)C)C(=O)O)c2nc(C)oc2n1 (stereo not drawn)
inactive: percent of DMSO control GFP [1] 97.4% | GFP response vs DMSO [2] 111% | percent response of DMSO control [3] 90.1% | GFP response vs DMSO [4] 120% | GFP response, % of DMSO [5] 101% | vesicle binding response [6] 121% | inhibition [7] -5.89% | superoxide response (% of plate) [8] 95.4% | aptamer binding inhibition [9] 7% | response [10] 3.8% | inhibition [11] 4.51% | response [12] 3.4% | binding (% of control) [13] 102% | efflux inhibition (fraction of control) [14] -0.13 | inhibition [15] 6% | differentiation response [16] -28%
57.6%: double positive events [6]

O=c1ccc2c(o1)/C(=C/C=C(Cl)Cl)CCC2
56.9%: double positive events [6]
active: response [10] 62.6% | inhibition [11] 60.4%
inactive: percent of DMSO control GFP [1] 101% | GFP response vs DMSO [2] 101% | percent response of DMSO control [3] 90.1% | GFP response vs DMSO [4] 110% | GFP response, % of DMSO [5] 84% | vesicle binding response [6] 236% | inhibition [7] -7.25% | superoxide response (% of plate) [8] 101% | aptamer binding inhibition [9] 2% | response [12] -6.24% | binding (% of control) [13] 101% | efflux inhibition (fraction of control) [14] -0.06 | inhibition [15] 6% | differentiation response [16] -10.4%

CCOC(=O)C1=C2c3ccc4ccccc4c3CC(C)(C)N2C(=O)C1=O
inactive: percent of DMSO control GFP [1] 104% | GFP response vs DMSO [2] 93% | percent response of DMSO control [3] 99.6% | GFP response vs DMSO [4] 78.6% | GFP response, % of DMSO [5] 85.1% | vesicle binding response [6] 205% | inhibition [7] -4.52% | superoxide response (% of plate) [8] 114% | aptamer binding inhibition [9] 3% | response [10] 7.03% | inhibition [11] 1.16% | response [12] -4.69% | binding (% of control) [13] 96.8% | efflux inhibition (fraction of control) [14] -0.17 | inhibition [15] -3% | differentiation response [16] -8.8%
62%: double positive events [6]

Cc1cccc(Nc2ccccc2C(=O)O)c1C
65.8%: double positive events [6]
inactive: percent of DMSO control GFP [1] 99.5% | GFP response vs DMSO [2] 102% | percent response of DMSO control [3] 86.7% | GFP response vs DMSO [4] 114% | GFP response, % of DMSO [5] 102% | vesicle binding response [6] 236% | inhibition [7] 4.84% | superoxide response (% of plate) [8] 87.1% | aptamer binding inhibition [9] -1% | response [10] -5.24% | inhibition [11] -8.96% | response [12] -29.3% | binding (% of control) [13] 101% | efflux inhibition (fraction of control) [14] 0.08 | inhibition [15] 5% | differentiation response [16] -12.9%

COc1ccc(C2OC[C@H]3O[C@H](O)[C@H](NC(C)=O)[C@@H](O)[C@@H]3O2)cc1 (stereo partly drawn)
76.5%: double positive events [6]
inactive: percent of DMSO control GFP [1] 99.8% | GFP response vs DMSO [2] 106% | percent response of DMSO control [3] 97.6% | GFP response vs DMSO [4] 95.9% | GFP response, % of DMSO [5] 97.5% | vesicle binding response [6] 135% | inhibition [7] 6.95% | superoxide response (% of plate) [8] 98.6% | aptamer binding inhibition [9] 0% | response [10] 8.93% | inhibition [11] 6.9% | response [12] 4.88% | binding (% of control) [13] 95.3% | efflux inhibition (fraction of control) [14] -0.04 | inhibition [15] 12% | differentiation response [16] -4.57%
